The values that follow come from PubChem BioAssay (EPA / NIEHS).

The AC50 is the midpoint of the concentration-response curve, whichever way the signal moves.

Test [1] can be described thus: ATG_NFI_CIS: Attagene CIS-FACTORIAL HepG2 Assay for human Nuclear Factor I (NFI) (AID 2282989). As to conditions: HepG2 cis-regulatory reporter, NFI response element transcription; actives raise or lower the signal. In outline: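 Read-out: reporter mRNA via RT-PCR plus capillary electrophoresis with fluorescence detection. Transiently transfected HepG2 (endogenous TF activity on cis promoters), 24 h compound exposure; gain or loss of signal fitted against DMSO.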

Test [2] addresses Myc proto-oncogene protein (Homo sapiens) (UniProt P01106). As to the kind of experiment: ATG_Myc_CIS: Attagene CIS-FACTORIAL HepG2 Assay for human Myelocytomatosis (Myc) Proto-Oncogene Transcription Factor (AID 2282990). As to conditions: HepG2, Attagene cis-reporter transcription factor activity; actives raise or lower the signal. In outline: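 Transiently transfected HepG2 cells bearing cis-promoter reporter units for endogenous transcription factors; 24 h exposure. Reporter mRNA measured by RT-PCR, 6-FAM primer extension, HpaI cut and capillary electrophoresis; bidirectional fit relative to DMSO.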

Test [3] is described as follows: ATG_NF_kB_CIS: Attagene CIS-FACTORIAL HepG2 Assay for human Nuclear Factor Kappa B (NF-kB) (AID 2282991). As to conditions: HepG2 Attagene cis-factorial NF-kB reporter mRNA; actives raise or lower the signal. In outline: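 Read-out: reporter transcript levels quantified by RT-PCR plus capillary electrophoresis of 6-FAM-labelled, HpaI-cut fragments. Transfected HepG2 cells, 24 h compound exposure, endogenous NF-kB-driven cis element; gain or loss scored versus DMSO.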

Test [4] is described as follows: ATG_NRF2_ARE_CIS: Attagene CIS-FACTORIAL HepG2 Assay for human Nuclear Factor Erythroid 2 Related Factor 2 (NFR2) response to Antioxidant Response Elements (ARE) (AID 2282992).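 As to AC50: reporter mRNA level measured by RT-PCR and capillary electrophoresis fluorescence.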 As to conditions: HepG2 Attagene ARE/NRF2 reporter, transcription factor activity; actives raise or lower the signal. A digest of the protocol: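 Endogenous transcription factor activity in human liver HepG2 cells is tracked via a cis-element-driven reporter within a multiplexed set. mRNA induction is read by RT-PCR and capillary electrophoresis after 24 h, with DMSO as baseline.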

A short description of test [5]: ATG_Oct_MLP_CIS: Attagene CIS-FACTORIAL HepG2 Assay for human Octamer-Binding Transcription Factor (Oct) (AID 2282993). As to conditions: HepG2 Attagene cis-factorial Oct reporter, mRNA; actives raise or lower the signal. A digest of the protocol:
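Read-out: reporter mRNA via RT-PCR plus capillary electrophoresis of 6-FAM-labelled fragments. Transiently transfected HepG2, 24 h exposure, endogenous TF activity on cis elements. Gain or loss of signal fitted relative to DMSO.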

Test [6] has as its target Cellular tumor antigen p53 (Homo sapiens) (UniProt P04637). Put plainly: ATG_p53_CIS: Attagene CIS-FACTORIAL HepG2 Assay for human p53 Transcription Factor (AID 2282994). As to conditions: HepG2 p53 cis-element reporter, Attagene mRNA; actives raise or lower the signal. In outline:
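Steps: transfect HepG2 with multiplexed cis reporter constructs; dose chemicals 24 h; extract RNA, reverse-transcribe, PCR-amplify reporter sequences; FAM-label, HpaI-digest, resolve fragments by CE. Activity fitted both directions relative to DMSO.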

The target in test [7] is Nuclear receptor subfamily 1 group I member 2 (Homo sapiens) (UniProt O75469). Put plainly: ATG_PXR_TRANS: Attagene TRANS-FACTORIAL HepG2 Assay for human Pregnane X Receptor (PXR) (AID 2283008; active = hit-call score of the fitted dose curve at least 0.9, where 1 is the maximum). A digest of the protocol:
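HepG2 transfected (FuGene 6) with GAL4-UAS reporter units + PXR-Gal4 chimera; dosed 24 h. Total RNA → oligo(dT) RT → PCR → 6-FAM primer extension → HpaI cut → CE. Gain-of-signal vs DMSO.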

The target of test [8] is Peroxisome proliferator-activated receptor gamma (Homo sapiens) (UniProt P37231). Put plainly: ATG_PPARg_TRANS: Attagene TRANS-FACTORIAL HepG2 Assay for human Peroxisome Proliferator-activated Receptor-gamma (PPARg) (AID 2283007; active = hit-call score of the fitted dose curve at least 0.9, where 1 is the maximum). In outline: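 Read-out: reporter mRNA induction, detected by fluorescence after RT-PCR and capillary electrophoresis. Transiently transfected human HepG2 liver cells carrying a chimeric NR-Gal4 construct were dosed for 24 h; activity was fitted upward relative to DMSO.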

In test [9] the target is human RAR-related Orphan Receptor gamma (RORg), RORC (gene 6097) (UniProt P51449). Put plainly: ATG_RORg_TRANS: Attagene TRANS-FACTORIAL HepG2 Assay for human RAR-related Orphan Receptor gamma (RORg) (AID 2283011; active = hit-call score of the fitted dose curve at least 0.9, where 1 is the maximum). A digest of the protocol: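 Activity is scored as increase in GAL4-UAS reporter mRNA over DMSO, detected by fluorescent RT-PCR and capillary electrophoresis in HepG2 cells transiently expressing a RORg-Gal4 chimera, 24 h after dosing.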

In test [10] the target is human Retinoic Acid Receptor gamma (RARg), RARG (gene 5916) (UniProt P13631). As to the kind of experiment: ATG_RARg_TRANS: Attagene TRANS-FACTORIAL HepG2 Assay for human Retinoic Acid Receptor gamma (RARg) (AID 2283009; active = hit-call score of the fitted dose curve at least 0.9, where 1 is the maximum). In outline: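 Transactivation of exogenous RARg-Gal4 fusion measured as reporter transcript induction after 24 h in transfected HepG2 cells. RNA reverse-transcribed, amplified, fluorescently labeled and resolved by capillary electrophoresis; increase relative to DMSO.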

Test [11] deals with Retinoic acid receptor alpha (Homo sapiens) (UniProt P10276). As to the kind of experiment: ATG_RARa_TRANS: Attagene TRANS-FACTORIAL HepG2 Assay for human Retinoic Acid Receptor alpha (RARa) (AID 2283005; active = hit-call score of the fitted dose curve at least 0.9, where 1 is the maximum). A digest of the protocol: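 HepG2 transiently transfected with multiplex GAL4-UAS reporter units including a human RARa–GAL4 chimera; 24 h compound exposure. Reporter mRNA quantified by RT-PCR, 6-FAM labeling and capillary electrophoresis; gain of signal versus DMSO.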

The target in test [12] is human RAR-related Orphan Receptor beta (RORb), RORB (gene 6096) (UniProt Q92753). As to the kind of experiment: ATG_RORb_TRANS: Attagene TRANS-FACTORIAL HepG2 Assay for human RAR-related Orphan Receptor beta (RORb) (AID 2283010; active = hit-call score of the fitted dose curve at least 0.9, where 1 is the maximum). A digest of the protocol:
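Read-out is reporter mRNA induction, quantified by RT-PCR with fluorescent capillary electrophoresis, 24 h post-dose in transiently transfected HepG2 expressing exogenous NR-Gal4 chimera. Activity fitted upward versus DMSO.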

Test [13] in a line: BSK_3C_uPAR: BioMAP Diversity Plus: 3C Assay for Urokinase-type plasminogen activator receptor (uPAR) Biomarker Activity (AID 2282998). As to conditions: BioMAP 3C HUVEC, uPAR biomarker ELISA; actives raise or lower the signal. In outline:
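HUVEC primary cells; 24 h post-dose; uPAR by ELISA; gain or loss of signal fitted bidirectionally vs DMSO baseline.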
In general terms: In an ELISA, binding on a coated surface is turned into a signal by an enzyme label.

Test [14] can be described thus: BSK_3C_VCAM1: BioMAP Diversity Plus: 3C Assay for Vascular cell adhesion molecule 1 (VCAM1) Biomarker Activity (AID 2282999). As to conditions: BioMAP 3C HUVEC, VCAM1 ELISA, cytokine-stimulated; actives raise or lower the signal. In outline:
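HUVEC primary cells, 24 h compound exposure; VCAM-1 by ELISA; gain/loss of signal fitted bidirectionally vs DMSO baseline.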

Test [15] is described as follows: BSK_4H_Eotaxin3: BioMAP Diversity Plus: 4H Assay for Eotaxin 3 Biomarker Activity (AID 2283000).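 Also: CCL26 protein level quantified by ELISA in parallel with SRB cytotoxicity check.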 As to conditions: primary human endothelial cells (HUVEC); actives raise or lower the signal. In outline:
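Endothelial primary cells (human umbilical vein) exposed to compound for 24 h. ELISA detection of Eotaxin-3.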

Test [16] deals with human Peroxisome Proliferator-activated Receptor alpha (PPARa), PPARA (gene 5465) (UniProt Q07869). As to the kind of experiment: ATG_PPARa_TRANS: Attagene TRANS-FACTORIAL HepG2 Assay for human Peroxisome Proliferator-activated Receptor alpha (PPARa) (AID 2283001; active = hit-call score of the fitted dose curve at least 0.9, where 1 is the maximum). In outline:
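HepG2, transient MRTU transfection, 24 h treatment. RT-PCR → FAM labelling → capillary electrophoresis. Fit vs DMSO, positive direction.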

Read-out in test [17]: Intercellular Adhesion Molecule 1 (ICAM1), ICAM1 (gene 3383)
As to the kind of experiment: BSK_3C_ICAM1: BioMAP Diversity Plus: 3C Assay for Intercellular Adhesion Molecule 1 (ICAM1) Biomarker Activity (AID 2283003). As to conditions: primary human endothelial cells (HUVEC); actives raise or lower the signal. A digest of the protocol: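 ELISA readout of ICAM1 in human umbilical vein endothelial cells in the 3C system, taken 24 h post-dose. Gain or loss of signal versus DMSO was fitted in both directions, with SRB total-protein staining run in parallel.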

In test [18] the target is human Retinoic Acid Receptor beta (RARb), RARB (gene 5915) (UniProt P10826). As to the kind of experiment: ATG_RARb_TRANS: Attagene TRANS-FACTORIAL HepG2 Assay for human Retinoic Acid Receptor beta (AID 2283004; active = hit-call score of the fitted dose curve at least 0.9, where 1 is the maximum). In outline:
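HepG2, transient MRTU transfection, NR–Gal4 chimera, 24 h treatment; RT-PCR plus CE fluorescence detection of reporter mRNA; gain of signal vs DMSO.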

Test [19] in a line: BSK_3C_Proliferation: Cell Proliferation Assessment in the BioMAP Diversity Plus: 3C Assay (AID 2283006). As to conditions: primary human endothelial cells (HUVEC). A digest of the protocol: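 Proliferation as total protein: sulforhodamine B (0.1%) stain of TCA-fixed subconfluent human umbilical vein endothelial cells, absorbance 560 nm, 48 h after dosing. Activity fitted in both directions against DMSO baseline.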

The structures appear in SMILES notation. Results filed as inconclusive are left out. The source made the active and inactive calls. The calls were made as follows, unless noted: active = hit-call score of the fitted dose curve at least 0.9, where 1 is the maximum; inactive = score below 0.9.

human Peroxisome Proliferator-activated Receptor alpha (PPARa), PPARA (gene 5465), sequence (Q07869 whole entry, looked up): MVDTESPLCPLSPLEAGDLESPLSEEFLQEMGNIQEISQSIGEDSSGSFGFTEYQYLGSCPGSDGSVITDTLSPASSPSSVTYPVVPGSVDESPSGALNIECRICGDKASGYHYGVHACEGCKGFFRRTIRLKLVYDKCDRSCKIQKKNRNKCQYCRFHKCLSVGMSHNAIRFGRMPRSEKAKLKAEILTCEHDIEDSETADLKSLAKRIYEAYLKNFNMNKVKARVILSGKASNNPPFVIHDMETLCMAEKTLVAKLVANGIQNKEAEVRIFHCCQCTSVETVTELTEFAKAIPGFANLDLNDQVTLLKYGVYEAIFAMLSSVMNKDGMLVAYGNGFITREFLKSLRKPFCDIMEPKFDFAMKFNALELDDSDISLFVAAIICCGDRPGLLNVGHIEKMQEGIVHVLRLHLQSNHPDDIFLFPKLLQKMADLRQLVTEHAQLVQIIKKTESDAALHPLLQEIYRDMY
Peroxisome proliferator-activated receptor gamma (Homo sapiens), sequence (P37231 whole entry, looked up, the tested form may be a part): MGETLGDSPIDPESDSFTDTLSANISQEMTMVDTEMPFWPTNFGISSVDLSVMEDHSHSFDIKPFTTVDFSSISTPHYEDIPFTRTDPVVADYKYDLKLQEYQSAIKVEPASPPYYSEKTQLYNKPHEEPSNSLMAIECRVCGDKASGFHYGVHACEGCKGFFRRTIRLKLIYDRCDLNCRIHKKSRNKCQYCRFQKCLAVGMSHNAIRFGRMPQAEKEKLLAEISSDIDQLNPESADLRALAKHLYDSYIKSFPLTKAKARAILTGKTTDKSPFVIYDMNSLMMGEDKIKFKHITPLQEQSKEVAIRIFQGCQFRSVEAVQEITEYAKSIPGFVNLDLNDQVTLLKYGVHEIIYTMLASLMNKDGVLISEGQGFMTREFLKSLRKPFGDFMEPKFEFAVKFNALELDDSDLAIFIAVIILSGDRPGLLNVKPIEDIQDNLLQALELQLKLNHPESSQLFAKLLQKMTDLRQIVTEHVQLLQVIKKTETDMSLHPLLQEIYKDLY
human Retinoic Acid Receptor beta (RARb), RARB (gene 5915), sequence (P10826 whole entry, looked up, the tested form may be a part): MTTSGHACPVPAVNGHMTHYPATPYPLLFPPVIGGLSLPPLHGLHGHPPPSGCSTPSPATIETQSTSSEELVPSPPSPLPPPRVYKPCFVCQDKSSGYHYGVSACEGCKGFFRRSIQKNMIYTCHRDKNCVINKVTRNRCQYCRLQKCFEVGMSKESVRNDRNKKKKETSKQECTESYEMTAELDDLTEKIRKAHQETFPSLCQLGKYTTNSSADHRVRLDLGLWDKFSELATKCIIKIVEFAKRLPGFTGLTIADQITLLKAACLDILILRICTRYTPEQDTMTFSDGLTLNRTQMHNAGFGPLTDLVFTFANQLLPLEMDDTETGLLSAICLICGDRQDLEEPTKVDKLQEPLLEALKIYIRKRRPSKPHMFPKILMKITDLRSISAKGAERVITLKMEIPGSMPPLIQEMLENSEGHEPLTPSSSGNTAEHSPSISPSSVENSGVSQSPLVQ
Nuclear receptor subfamily 1 group I member 2 (Homo sapiens), sequence (O75469 whole entry, looked up, the tested form may be a part): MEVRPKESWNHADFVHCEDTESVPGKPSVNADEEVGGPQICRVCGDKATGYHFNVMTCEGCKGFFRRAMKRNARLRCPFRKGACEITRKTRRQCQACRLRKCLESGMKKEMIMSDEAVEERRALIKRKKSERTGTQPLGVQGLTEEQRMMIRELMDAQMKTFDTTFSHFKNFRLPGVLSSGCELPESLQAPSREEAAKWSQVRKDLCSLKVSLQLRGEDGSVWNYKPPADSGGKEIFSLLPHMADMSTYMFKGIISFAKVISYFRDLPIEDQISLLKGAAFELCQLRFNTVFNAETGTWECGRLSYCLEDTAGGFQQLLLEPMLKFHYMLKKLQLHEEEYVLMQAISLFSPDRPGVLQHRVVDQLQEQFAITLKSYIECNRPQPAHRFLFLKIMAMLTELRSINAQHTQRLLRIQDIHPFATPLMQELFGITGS
Retinoic acid receptor alpha (Homo sapiens), sequence (P10276 whole entry, looked up, the tested form may be a part): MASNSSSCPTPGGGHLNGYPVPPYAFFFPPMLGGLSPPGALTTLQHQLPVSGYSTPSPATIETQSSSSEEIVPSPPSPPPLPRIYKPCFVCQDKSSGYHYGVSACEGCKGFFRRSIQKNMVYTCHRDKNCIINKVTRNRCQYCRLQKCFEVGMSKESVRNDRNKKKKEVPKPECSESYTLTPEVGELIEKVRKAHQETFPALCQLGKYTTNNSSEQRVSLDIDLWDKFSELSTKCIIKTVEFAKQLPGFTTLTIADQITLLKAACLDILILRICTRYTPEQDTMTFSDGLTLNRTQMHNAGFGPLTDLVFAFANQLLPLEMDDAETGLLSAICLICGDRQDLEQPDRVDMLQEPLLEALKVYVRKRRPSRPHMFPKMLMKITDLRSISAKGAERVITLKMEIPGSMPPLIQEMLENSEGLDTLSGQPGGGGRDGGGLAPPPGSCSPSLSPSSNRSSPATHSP
Cellular tumor antigen p53 (Homo sapiens), sequence (P04637 whole entry, looked up, the tested form may be a part): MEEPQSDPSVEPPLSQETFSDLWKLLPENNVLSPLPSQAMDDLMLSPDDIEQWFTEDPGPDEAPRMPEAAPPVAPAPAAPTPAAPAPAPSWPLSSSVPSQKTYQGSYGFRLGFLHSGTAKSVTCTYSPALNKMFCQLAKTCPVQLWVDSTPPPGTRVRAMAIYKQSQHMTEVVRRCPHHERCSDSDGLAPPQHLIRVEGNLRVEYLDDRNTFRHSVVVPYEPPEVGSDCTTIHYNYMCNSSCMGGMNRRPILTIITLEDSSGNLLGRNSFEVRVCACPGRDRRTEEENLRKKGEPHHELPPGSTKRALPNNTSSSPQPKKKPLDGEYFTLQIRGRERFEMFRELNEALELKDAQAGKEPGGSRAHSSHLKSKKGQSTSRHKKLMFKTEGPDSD
human Retinoic Acid Receptor gamma (RARg), RARG (gene 5916), sequence (P13631 whole entry, looked up, the tested form may be a part): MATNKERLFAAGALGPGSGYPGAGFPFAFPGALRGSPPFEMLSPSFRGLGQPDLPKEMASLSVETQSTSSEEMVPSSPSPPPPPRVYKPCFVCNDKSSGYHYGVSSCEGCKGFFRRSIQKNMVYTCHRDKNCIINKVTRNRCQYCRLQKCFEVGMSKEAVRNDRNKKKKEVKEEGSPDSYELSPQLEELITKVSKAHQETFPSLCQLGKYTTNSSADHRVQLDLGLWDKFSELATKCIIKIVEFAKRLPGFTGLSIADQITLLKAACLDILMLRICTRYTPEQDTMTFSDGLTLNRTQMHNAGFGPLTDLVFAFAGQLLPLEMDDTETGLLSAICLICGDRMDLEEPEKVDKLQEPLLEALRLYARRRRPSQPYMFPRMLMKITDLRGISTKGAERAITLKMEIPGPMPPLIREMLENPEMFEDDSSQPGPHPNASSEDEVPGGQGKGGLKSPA
Myc proto-oncogene protein (Homo sapiens), sequence (P01106 whole entry, looked up): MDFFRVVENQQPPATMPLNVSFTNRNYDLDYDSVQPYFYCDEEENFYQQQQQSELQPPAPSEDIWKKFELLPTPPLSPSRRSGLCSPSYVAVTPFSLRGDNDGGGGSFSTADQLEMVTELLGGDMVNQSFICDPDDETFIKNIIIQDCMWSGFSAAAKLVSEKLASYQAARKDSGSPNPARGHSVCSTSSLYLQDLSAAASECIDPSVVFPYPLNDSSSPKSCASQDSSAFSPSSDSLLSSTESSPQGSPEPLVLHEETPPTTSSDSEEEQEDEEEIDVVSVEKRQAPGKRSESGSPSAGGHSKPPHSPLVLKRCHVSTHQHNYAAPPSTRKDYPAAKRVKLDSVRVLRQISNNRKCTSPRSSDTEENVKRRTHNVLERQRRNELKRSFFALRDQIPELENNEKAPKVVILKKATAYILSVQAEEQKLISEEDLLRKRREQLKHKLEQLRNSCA
human RAR-related Orphan Receptor gamma (RORg), RORC (gene 6097), sequence (P51449 whole entry, looked up, the tested form may be a part): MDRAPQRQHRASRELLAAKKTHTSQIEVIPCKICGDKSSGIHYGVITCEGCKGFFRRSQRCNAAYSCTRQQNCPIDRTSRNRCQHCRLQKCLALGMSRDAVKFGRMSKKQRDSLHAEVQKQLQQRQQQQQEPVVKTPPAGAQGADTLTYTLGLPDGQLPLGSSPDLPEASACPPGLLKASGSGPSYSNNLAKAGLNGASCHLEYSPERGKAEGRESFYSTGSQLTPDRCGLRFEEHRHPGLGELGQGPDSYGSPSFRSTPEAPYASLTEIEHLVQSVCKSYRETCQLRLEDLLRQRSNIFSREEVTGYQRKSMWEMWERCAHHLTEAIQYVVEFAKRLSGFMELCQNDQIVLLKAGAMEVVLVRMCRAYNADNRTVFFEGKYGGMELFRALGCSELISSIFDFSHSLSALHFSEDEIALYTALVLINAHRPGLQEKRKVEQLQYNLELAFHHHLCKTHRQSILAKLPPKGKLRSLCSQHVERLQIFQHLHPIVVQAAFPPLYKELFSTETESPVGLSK
human RAR-related Orphan Receptor beta (RORb), RORB (gene 6096), sequence (Q92753 whole entry, looked up, the tested form may be a part): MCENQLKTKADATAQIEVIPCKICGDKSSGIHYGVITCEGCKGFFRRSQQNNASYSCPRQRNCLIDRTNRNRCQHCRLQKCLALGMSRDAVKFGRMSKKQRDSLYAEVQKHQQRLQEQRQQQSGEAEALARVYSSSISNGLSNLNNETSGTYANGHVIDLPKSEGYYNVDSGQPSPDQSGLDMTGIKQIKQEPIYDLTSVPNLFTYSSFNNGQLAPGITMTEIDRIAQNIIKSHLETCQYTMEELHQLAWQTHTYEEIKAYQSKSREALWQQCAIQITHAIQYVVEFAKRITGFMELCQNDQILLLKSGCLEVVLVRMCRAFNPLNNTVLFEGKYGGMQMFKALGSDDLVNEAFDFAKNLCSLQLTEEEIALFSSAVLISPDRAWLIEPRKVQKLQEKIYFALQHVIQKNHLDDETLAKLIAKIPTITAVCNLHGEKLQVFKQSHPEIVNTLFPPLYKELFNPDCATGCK

On to `N#CCc1ccc(Cl)cc1Cl`, for which the outcome in test [1], in test [2], in test [3], in [4], in test [5] and in [6] was inactive. Also, in test [7], the call was inactive.

Consider `CCC(Cc1ccccc1)(C(=O)c1ccc(N2CCOCC2)cc1)N(C)C` (centres undefined), for which the result in test [1], in test [2], in test [3], in [5], in [6] and in [9] was inactive. The AC50 was 37.2 µM (active) in test [4], 35.1 µM (active) in test [8] and 2.42 µM (active) in [7].

Take `Nc1ccc(-c2ccc(F)cc2)cc1`: the compound was called inactive in [1], in [2], in [3], in [4], in test [5] and in test [6]. The compound was classed as inactive in test [8], in test [7] and in test [9].

In the case of `C[Si](C)(CCCN)O[Si](C)(C)CCCN`, the result in [1], in test [2], in test [3], in test [4], in [5] and in test [6] was inactive. Besides, the compound was classed as inactive in test [8], in test [7], in test [10] and in test [9].

In the case of `C=CC(=O)NC(C)(C)CS(=O)(=O)O`, the outcome in test [1], in test [2], in [3], in test [4], in test [5] and in test [6] was inactive. Also, the compound was classed as inactive in test [11], in test [8], in [12] and in test [9].

Take `O=c1c2ccccc2oc2ccccc12`: the compound was classed as inactive in test [1], in test [2], in test [3], in [5], in [13] and in test [14]. Moreover, the outcome in test [15], in test [16], in test [17], in test [18], in [11] and in test [19] was inactive. For the same compound, the outcome in test [10] was inactive. In addition, the results for the AC50 in [4] and in test [7] were 26.9 µM (active) and 27.3 µM (active), respectively.

For the compound `Cc1ccc2oc(=O)ccc2c1`, the result in [1], in test [2], in [3], in test [5], in test [16] and in test [11] was inactive. For the same compound, the outcome in test [8], in [7] and in test [12] was inactive. In test [4], the AC50 is 58.4 µM (active).

Consider `CCN(CC)c1ccc(C(=O)c2ccccc2C(=O)O)c(O)c1`, for which the compound was classed as inactive in [1], in test [2], in test [3], in [4], in test [5] and in test [16]. Also, the compound was called inactive in test [9]. Further, the values for the AC50 in test [8] and in test [7] were 30 µM (active) and 0.611 µM (active), respectively.

Take `Cn1c([N+](=O)[O-])cnc1COC(N)=O`: the result in test [1], in test [2], in [3], in test [4], in [5] and in [6] was inactive. Further, the compound was classed as inactive in [11].

As to `CCc1nccnc1C`, the outcome in test [1], in test [2], in [3], in [4], in test [5] and in test [6] was inactive. Besides, the call in test [18], in test [8], in test [7] and in test [12] was inactive.

Turning to `COC(=O)C1=C(C)NC(C)=C(C(=O)OCC(C)C)C1c1ccccc1[N+](=O)[O-]` (centres undefined), the compound was classed as inactive in test [1], in [2], in [3], in test [4], in test [5] and in test [6]. Further, the AC50 in [8] was 6.19 µM (active).

Consider `Cc1ccccc1C`, for which the outcome in test [1], in test [2], in [3], in test [4], in [5] and in test [6] was inactive. The outcome in test [18], in [11], in test [8], in test [7] and in test [10] was inactive.
